The list is not random: actives were taken first. Their share in the collection is about 19%.
TDP1 cell noCPT: qHTS for Inhibitors of human tyrosyl-DNA phosphodiesterase 1 (TDP1): qHTS in cells in absence of CPT | DT40 Tdp1-/- hTDP1 cells, no CPT, ATP luminescence, 48 h | AID 686978, 2013 | hit rate 15% among 420,000 | Potency, µM (titrated, usually from 46.2 µM), without a hit: top-dose activity change, negative = growth inhibition, hits mostly inhibitors; further: potency means the concentration at half of the fitted maximal effect; on the % scale 0 is the no-effect control and ±100 the full control effect; nearly all actives have a fitted effect of over 55% in size
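DT40 Tdp1-/-;hTDP1 cells, no CPT (DMSO vehicle only), 400 cells/well; compounds pin-transferred; ≥48 hr, 37 °C; CellTiter-Glo 30 min RT dark, luminescence read.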
MCF10A rereplic: DNA re-replication induction in MCF 10a cells. Potency, µM (titrated, usually from 46.1 µM), without a hit: at the top dose activity, positive = re-replication, most hits filed as activators. MCF 10A DNA re-replication, Hoechst nuclear intensity, 48 h. hit rate 2.9% among 350,000; further: potency means the concentration at half of the fitted maximal effect; % of control where 0% means no effect; nearly all actives have a fitted effect of over 50% in size
SW480 rerep: induces DNA re-replication in SW480 colon adenocarcinoma cells; hit rate 1.8% among 340,000; SW480 DNA re-replication, Hoechst DNA content imaging, 48 h; Potency, µM (series often up to 46.1 µM), inactives show top-dose re-replication activation, usual class: activators; further: potency means the concentration at half of the fitted maximal effect; % of control where 0% means no effect; nearly all actives have a fitted effect of over 55% in size
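First, 250 cells per well were seeded. Next, compound or vehicle (23 nL) was pinned in, plates sat 48 hr at 37 C. Finally Hoechst was added for 40 min before fluorescence scanning.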
BCR signal inh: inhibitors of chronic active B-cell receptor signaling. ABC-DLBCL IkBa-CBG/CBR reporter, luminescence ratio, 4 h. Potency, µM (doses to about 46.1 µM), for the others: top-dose activity change, negative = inhibition, actives largely listed as inhibitors. hit rate 0.05% among 340,000; active means well fitted inhibition curve with a large enough effect in the signal ratio, with a control signal flat, not every such curve was filed as active; inconclusive means small, poorly fitted or top-dose-only effect, or effect the other way, or a change in a side signal; the % refers to the signal ratio;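 further: potency means the concentration at half of the fitted maximal effect; plate controls were basal doxycycline-induced cells for no effect and cells given 10 µM MG132 for full effect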
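TMD8 human ABC-DLBCL cells with doxycycline-inducible IκBα–green luciferase fusion and unfused red luciferase, in 0.5% FBS medium; compounds up to 46 uM, 4 h at 37C. Green/red luminescence ratio, filter-overlap corrected, fitted to concentration-response curves.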
DT40 TDP1 CPT: growth inhibition of DT40 Tdp1-/-;hTDP1 cells with camptothecin (screen for TDP1 inhibitors). hit rate 12% among 420,000. AID 686979. Potency, µM (titrated, usually from 46.2 µM), inactives show at the top dose activity change, negative = growth inhibition, actives largely listed as inhibitors. chicken DT40 Tdp1-/-;hTDP1 cells + 20 nM CPT, ATP luminescence, 48 h; further: potency means the concentration at half of the fitted maximal effect; on the % scale 0 is the no-effect control and ±100 the full control effect; nearly all actives have a fitted effect of over 55% in size
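Chicken DT40 Tdp1-/- cells stably complemented with human TDP1 were seeded at 400 cells/well in medium containing 20 nM camptothecin, exposed to pin-transferred compounds, and grown at 37 °C for at least 48 hr. Viability was read as ATP luminescence.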
IL-1B inflam inh: inflammasome signaling inhibition, IL-1 beta readout; hit rate 4.7% among 360,000; THP-1 LPS/ATP IL-1B secretion, AlphaLISA, 16 h; hits give low values; AID 743279; activity change, % at 57.5 µM; in the data active means activity change below about -50%; inconclusive means mostly about -30% to -49%; further: on the % scale 0 is the no-effect control and ±100 the full control effect
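THP-1 cells pretreated 1 hr with compounds (up to 57.5 uM final), then stimulated with LPS (250 ng/mL final) plus ATP (1.25 mM final); secreted IL-1B measured by AlphaLISA after 16 hr, decreased signal indicating inhibition.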
Numbers without * were called inactive; i = inactive; ? = inconclusive; · = no result given; [ ] = another dose, or the depositor's remark. Unless noted, the call rests on the fitted dose curve; in most records, active means well fitted curve in the direction sought with a large enough effect; inconclusive means small, poorly fitted or top-dose-only effect, or another doubt; inactive means no such curve, though single readings can be large; an effect the other way counts as inactive or inconclusive.

SMILES	TDP1 cell noCPT	MCF10A rereplic	SW480 rerep	BCR signal inh	DT40 TDP1 CPT	IL-1B inflam inh
Cc1ccc(NC(=O)C2(C)CCN2Cc2cccc3c2OCO3)cc1O (centres undefined)	?	·	·	·	16µM*	0
CCOc1cc(OCC)cc(C(=O)N2CCC[C@@H]2C(=O)N2CCC[C@H]2C(=O)NCc2ccncc2)c1	-20%	·	·	·	-18%	53
CC1(C)CC(=O)N(c2ccc(Cl)cc2Cl)C(=O)C1	-14%	-2%	-7%	0%	0%	-25
S=C(NCCc1ccccc1)N1CCN(Cc2ccccc2)CC1	?	1%	22%	6%	29µM*	-3
CC1CCN(c2ccccc2NC(=S)NC(=O)c2cccs2)CC1	?	10µM*	-2%[9.22 µM]	?	?	48
Cc1ccc(C)c(N2CCN(C(=O)c3ccc(Nc4nc5ccccc5n5nnnc45)cc3)CC2)c1	-11%	·	·	·	2%	·
CCc1ccc(C(=O)c2cnc3ccc(OC)cc3c2N2CCN(CC)CC2)cc1	?	?	11%	-23%	?	-11
COc1ccc(OCCC(=O)OCC(=O)NCc2ccccc2OC)cc1	-4%	-44%	-26%	-4%	4%	2
CC1(NC(=O)Nc2cc([N+](=O)[O-])ccc2O)CCS(=O)(=O)C1 (centres undefined)	18%	-5%	-36%	?	11%	-2
CN(CCOc1ccc(Br)cc1)CC(O)COc1ccc(C#N)cc1 (centres undefined)	4.1µM*	-1%	?	1%	?	-87*
O=C(Cc1cccc2ccccc12)NCC(=O)N1CCN(Cc2cccc(C(F)(F)F)c2)CC1	10µM*	11%	-10%	3%	10µM*	-13
Cc1cc(Cl)c2oc(C(=O)N3CCN(C(=O)c4ccco4)CC3)c(C)c2c1	?	17%	-44%	0%	16µM*	-7
O=C(O)CC1(CC(=O)Nc2ccccc2Br)CCCC1	-18%	4%	-6%	·	-5%	15
C=CCC[C@@H](Cc1ccc(F)cc1)C(=O)OC[C@H](Cc1c[nH]c2ccccc12)NC(=O)[C@H](CC=C)CC(=O)N(CCO)Cc1ccccc1	21µM*	?	?	?	15µM*	-7
CN(CC(=O)O)c1ccc(/C=C/c2ccnc3ccccc23)cc1	20µM*	·	·	·	11µM*	·
Cc1ccc(-c2nc3ccc(Cl)cc3c(=O)n2O)cc1	16µM*	?	?	?	?	86
COc1cc(C(=O)N/N=C/c2ccc(OC(=O)c3ccccc3Cl)cc2)ccc1O	?	20%	1%	?	-21%	-72*
CC(=O)N1CCc2cc(Br)cc(S(=O)(=O)NCCCN(C)Cc3ccccc3)c21	?	2%	-17%	-8%	0%	-12
CCOc1cc(S(=O)(=O)NCCCn2ccnc2)ccc1Cl	-16%	-1%	8%	4%	?	11
Oc1cc(O)c(/C=C/c2ccnc3ccccc23)c(O)c1	-18%	·	·	·	11%	·
O=C(Cn1ccccc1=O)Nc1ccc(Cl)c(S(=O)(=O)N2CCCCC2)c1	?	-2%	-6%	0%	?	23
CCC(C)NC(=O)Cn1c(=O)n(-c2ccc(Cl)c(Cl)c2)c(=O)c2c(C)c(C(=O)N(CC)CC)sc21 (centres undefined)	?	·	·	-7%	-25%	·
COCCNC(=S)N1CCC2CC1c1c(Cl)cccc12 (centres undefined)	?	·	·	·	-24%	-1
O=C(O)Cn1nncc1-c1ccc(C(F)(F)F)cc1	-3%	·	·	·	0%	20
COC(=O)c1ccccc1OCCOCCOc1cccc2ccc(C)nc12	23µM*	-4%	-7%	-14%	?	23
SMILES	TDP1 cell noCPT	MCF10A rereplic	SW480 rerep	BCR signal inh	DT40 TDP1 CPT	IL-1B inflam inh
O=C(Nc1ccc(-c2noc(COc3ccccc3Cl)n2)cc1)c1ccco1	?	13%	-4%	?	?	-7
Cc1ccc(-c2c[n+](CC(=O)Nc3nc(-c4ccc(F)cc4)cs3)c3n2CCC3)cc1	10µM*	9%	-38%	9%	12µM*	-100*
CN1CCN(c2nc(-c3ccncc3)nc3ccccc23)CC1	?	?	?	0%	?	-57*
CN1CCN(C(CNS(=O)(=O)c2ccc([N+](=O)[O-])cc2)c2ccc(F)cc2)CC1 (centres undefined)	-17%	2%	-2%	?	?	-4
COc1ccc(S(=O)(=O)N2CCOCC2)cc1NC(=O)COC(=O)CCOc1ccc(C)cc1	-19%	-1%	0%	15%	6%	4
COc1ccc(S(=O)(=O)N2CCC[C@H]2C(=O)N2CCC[C@H]2C(=O)NCc2ccncc2)cc1C	-34%	·	·	·	-35%	-57*
CC(=O)Nc1nonc1NC(C)=O	-11%	-5%	-24%	-1%	2%	6
CCCc1nc2ccc(C(=O)OC)cn2c1Cc1ccccc1	29µM*	·	·	·	?	24
Cc1cccc(SC2CCN(C(=O)C3CCC(=O)N(C4CC4)C3)CC2)c1 (centres undefined)	?	12%	-8%	0%	-29%	-5
CSc1nc(COC(=O)NC(C)C)c(COC(=O)NC(C)C)n1Cc1ccccc1	13µM*	·	·	·	9.2µM*	10
Cc1cc2nc(N3CCCN(Cc4cccn4-c4ncccn4)CC3)nc(C)c2cc1C	16µM*	·	·	·	-14%[9.04 µM]	·
O=C(NCc1cccc(F)c1)C1CCN(c2nc3ccccc3nc2C(F)(F)F)CC1	?	·	·	·	-24%	·
Cc1c(N=O)c(-c2ccccc2)n(O)[n+]1[O-]	?	·	·	·	?	0
O=C(O)CSc1c[nH]c2ccccc12	-11%	-2%	-17%	0%	-22%	4
Cn1c(=O)n(CCOc2ccccc2Cl)c2ccccc21	5.8µM*	12%	1%	-9%	-3%	0
CC1CN(C(=O)CCC(=O)N2CCCCC2)c2cc(Cl)ccc2O1 (centres undefined)	16%	?	2%	1%	-20%	4
